According to the supplement of paper PMC6555819:

Key:
Experiment in all cases: PBM binding z-score (relative to random genomic background probes); higher = stronger binding; sequences stand for … in GC…GCGATTGACAGCGTAGAATGAAGG
[1] = system: FXR:RXRa (NR concentration 270 nM, RXRa partner concentration 90 nM)
Summary of the method: (§1)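 Binding z-scores take random background probes as their reference. They come from custom Agilent 4×180K protein-binding microarrays incubated 1 h with ligand-free nuclear receptor dimers, with antibodies against each partner (one per run) detecting binding. Scanned fluorescence was regression-normalized.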

[2] = system: LXRa:RXRa (NR concentration 270 nM, RXRa partner concentration 90 nM)
Summary of the method: as §1

[3] = system: LXRa homodimer (NR concentration 270 nM)
Summary of the method: as §1

[4] = system: LXRb:RXRa (NR concentration 270 nM, RXRa partner concentration 90 nM)
Summary of the method: as §1

[5] = system: LXRb homodimer (NR concentration 270 nM)
Summary of the method: as §1

[6] = system: PPARa:RXRa (NR concentration 270 nM, RXRa partner concentration 90 nM)
Summary of the method: as §1

[7] = system: PPARg:RXRa (NR concentration 180 nM, RXRa partner concentration 90 nM)
Summary of the method: as §1

[8] = system: PPARg:RXRa 270nM:90nM, anti-RXR (NR concentration 270 nM, RXRa partner concentration 90 nM)
Summary of the method: as §1

[9] = system: PPARg:RXRa 30nM:10nM, anti-RXR (NR concentration 30 nM, RXRa partner concentration 10 nM)
Summary of the method: as §1

[10] = system: PPARg:RXRa 90nM:30nM, anti-RXR (NR concentration 90 nM, RXRa partner concentration 30 nM)
Summary of the method: as §1

[11] = system: PPARg:RXRa DBDmut IVT, anti-RXR (DBD mutation: RXRa K156A/R161A, NR concentration 270 nM, RXRa partner concentration 90 nM)
Summary of the method: as §1

[12] = system: PPARg:RXRa IVT, anti-PPARg (NR concentration 270 nM, RXRa partner concentration 90 nM)
Summary of the method: as §1

[13] = system: PPARg DBDmut:RXRa IVT, anti-PPARg (DBD mutation: PPARg1 K132A/R137A, NR concentration 270 nM, RXRa partner concentration 90 nM)
Summary of the method: as §1

[14] = system: PPARg DBDmut IVT, anti-PPARg (DBD mutation: PPARg1 K132A/R137A, NR concentration 270 nM)
Summary of the method: as §1

[15] = system: PPARg homodimer (NR concentration 180 nM)
Summary of the method: as §1

[16] = system: PXR:RXRa (NR concentration 270 nM, RXRa partner concentration 90 nM)
Summary of the method: as §1

[17] = system: PXR homodimer (NR concentration 270 nM)
Summary of the method: as §1

[18] = system: RARa:RXR (NR concentration 270 nM, RXRa partner concentration 90 nM)
Summary of the method: as §1

[19] = system: RARa homodimer (NR concentration 270 nM)
Summary of the method: as §1

[20] = system: RARb:RXRa (NR concentration 270 nM, RXRa partner concentration 90 nM)
Summary of the method: as §1

| Sequence | PBM binding z-score [1] | PBM binding z-score [2] | PBM binding z-score [3] | PBM binding z-score [4] | PBM binding z-score [5] | PBM binding z-score [6] | PBM binding z-score [7] | PBM binding z-score [8] | PBM binding z-score [9] | PBM binding z-score [10] | PBM binding z-score [11] | PBM binding z-score [12] | PBM binding z-score [13] | PBM binding z-score [14] | PBM binding z-score [15] | PBM binding z-score [16] | PBM binding z-score [17] | PBM binding z-score [18] | PBM binding z-score [19] | PBM binding z-score [20] |
| --- | --- | --- | --- | --- | --- | --- | --- | --- | --- | --- | --- | --- | --- | --- | --- | --- | --- | --- | --- | --- |
| AAAACAGGGTCACTAGGCCAGAGTAGGTACGAAT | 6.63 | 4.02 | -0.0117 | 4 | 0.509 | 6.07 | 8.29 | 7.23 | 4.36 | 6.34 | 5.29 | 6.57 | 2.03 | 1.25 | 2.68 | 3.58 | 0.329 | 4.8 | 1.21 | 4.18 |
| GAGACTGGGGCAAAGCAGGTTACCATAAGGTTGG | 0.509 | 0.532 | -0.00898 | 0.677 | -0.382 | 2.04 | 2.19 | 1.98 | 0.147 | 1.35 | 5.26 | 5.09 | 0.833 | 0.122 | 1.16 | 0.725 | 0.197 | 1.26 | -0.331 | 1.14 |
| CTCGAAAGGTCGTGCTCCGGTGAGTATACCAAAC | 5.22 | 3.95 | 0.167 | 3.33 | 0.24 | 4.95 | 2.82 | 4.07 | 0.826 | 2.65 | 0.784 | 1.77 | 0.64 | 0.56 | 2.34 | 3.57 | 0.18 | 4.87 | -0.416 | 4.04 |
| ATACCAAGGTGACCGTGAGGTCGTTGATACTAAC | 3.38 | 2.05 | 0.765 | 2.02 | -0.023 | 2.4 | 1.44 | 1.39 | 0.228 | 0.726 | 1.21 | 2.77 | 0.39 | 0.266 | 1.4 | 3.8 | 1.45 | 3.05 | 0.22 | 2.46 |
| GCTAGCAGACCATTTGGGTCACTCAATGACGGGC | -0.199 | -0.301 | -0.619 | -0.213 | -1.15 | 0.904 | 0.52 | -0.0173 | -0.573 | -0.229 | 0.216 | 0.941 | -0.491 | -0.941 | -0.202 | 0.0959 | -0.826 | 0.598 | -0.667 | 0.935 |
| CCTACTGGGCCAAAGGGCATTGATTCCAATGCTC | 0.0219 | 0.199 | -0.482 | 0.36 | -1.02 | 4.61 | 10.3 | 9.18 | 8.24 | 9.29 | 4.36 | 5.09 | 0.51 | -0.625 | 1.09 | 0.249 | -0.593 | 0.757 | -0.681 | 1.59 |
| TAGCCTAGGTCATCGGGCCAGTATAGTACGCATC | 4.52 | 3.33 | 0.51 | 2.29 | 0.0366 | 3.91 | 3.13 | 3.04 | 0.482 | 2.16 | 1.44 | 3.19 | 0.181 | -0.303 | 1.03 | 1.81 | -0.265 | 2.58 | -0.0244 | 3.9 |
| TCATATAGGTAAACAGGTGACAGTCCGTAAGTTA | 0.832 | 0.858 | 0.306 | 0.84 | -0.213 | 2.24 | 2.52 | 3.35 | 4.16 | 3.91 | 4.87 | 4.6 | 1.49 | 1.05 | 0.856 | 0.915 | 0.237 | 0.971 | 0.875 | 0.779 |
| GCTTGTAGATCAAAGTTAAGAAAGACTAAGCTAA | -0.479 | -0.533 | -0.585 | -0.487 | -0.917 | 1.18 | 2.55 | 4.31 | 2.13 | 4.45 | 0.918 | 0.871 | -0.419 | 0.433 | -0.72 | -0.462 | -0.397 | -0.522 | -0.688 | -0.479 |
| CCGACTGGGGCAAGGTTGCCATAACGCACAGCCA | -0.306 | -0.375 | -0.461 | -0.29 | -1.05 | 0.601 | 1.87 | 2.77 | 0.553 | 2.2 | 2.66 | 2.53 | -0.344 | -1.02 | 0.0482 | -0.535 | -0.379 | -0.46 | -0.394 | 0.641 |
| CCAAGTTGGTCAGGAGGTCACACACCGGATATGA | 3.68 | 3.62 | 1.69 | 3.38 | 0.316 | 4.43 | 3.8 | 4.03 | 1.85 | 2.97 | 2.06 | 3.44 | 0.859 | 0.385 | 2.39 | 4.24 | 0.876 | 4.41 | 0.729 | 3.8 |
| CCTACTGGGCCATTCAGAGGTCTTTGATCATATG | -0.281 | -0.261 | -0.37 | -0.49 | -0.94 | 0.481 | 0.251 | 0.437 | -0.397 | -0.188 | 4.08 | 3.47 | -0.147 | -0.677 | 0.234 | -0.375 | 0.0887 | -0.471 | -0.345 | 0.306 |
| CCTTACGGGTCACTGACAGGGTATAGCATTTGGA | 4.47 | 3.35 | 0.0232 | 2.72 | -0.363 | 4.64 | 3.98 | 4.07 | 1.2 | 2.69 | 2.63 | 3.31 | 0.282 | 0.192 | 1.91 | 2.87 | -0.101 | 3.64 | 0.315 | 3.73 |
| CCTACTGGGCCACGAATGGTCATTGATTCAGTGA | -0.465 | -0.465 | -0.579 | -0.606 | -1.07 | 0.398 | 1.18 | 1.19 | -0.142 | 0.398 | 5.35 | 5.07 | -0.0715 | 0.085 | 0.236 | -0.684 | -0.838 | -0.385 | -0.616 | 0.436 |
